Rows were chosen to be rich in hits. Some 28% of all compounds tested hit in one or more screens of this group.
PLK1 kinase inh = blocks human PLK1 kinase activity | P53350 | recombinant PLK1 kinase, TR-FRET peptide phosphorylation | inhibition, % at 10 µM | 0.53% of 97,000 active;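 active means inhibition of 50% or more in the single-concentration screen; inactive means inhibition below 50%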;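 further: 0% = DMSO max control and 100% = H-89 dihydrochloride min control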
CYP2C9 inhib = human CYP2C9 inhibition | CYP2C9 Supersomes, luciferin-H conversion, luminescence | P11712 | inhibition, % at 5 µM | AID 777 | 20% of 96,000 active;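 active means blocking of liver enzyme CYP2C9 beyond about 50% at 5 µM, limit read from the data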
CYP2C9 activ = increases human cytochrome P450 2C9 activity; P11712; recombinant CYP2C9, luciferin-H conversion, luminescence; hits give high values; factor 1 = untreated enzyme, 0 = blocked; activation factor at 5 µM; 1.4% of 96,000 active; AID 1024;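 active means activation factor of 2 or more for CYP2C9 at a 5 µM dose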;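 further: 0 = sulfaphenazole-blocked wells and 1 = vehicle-only wells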
CYP2C19 act = activators of human cytochrome P450 2C19; recombinant CYP2C19, luciferin-H EGE luminescence; hits give high values; 0 = fully inhibited enzyme, 1 = untreated enzyme; activation factor at 5 µM; 96,000 tested, under 10 active; AID 1025;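 active means activation factor of at least 2 at 5 µM in the primary screen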;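 further: 0 = wells with 2.5 mM tranylcypromine and 1 = vehicle-only wells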
Target sequence (P33261 whole entry, looked up): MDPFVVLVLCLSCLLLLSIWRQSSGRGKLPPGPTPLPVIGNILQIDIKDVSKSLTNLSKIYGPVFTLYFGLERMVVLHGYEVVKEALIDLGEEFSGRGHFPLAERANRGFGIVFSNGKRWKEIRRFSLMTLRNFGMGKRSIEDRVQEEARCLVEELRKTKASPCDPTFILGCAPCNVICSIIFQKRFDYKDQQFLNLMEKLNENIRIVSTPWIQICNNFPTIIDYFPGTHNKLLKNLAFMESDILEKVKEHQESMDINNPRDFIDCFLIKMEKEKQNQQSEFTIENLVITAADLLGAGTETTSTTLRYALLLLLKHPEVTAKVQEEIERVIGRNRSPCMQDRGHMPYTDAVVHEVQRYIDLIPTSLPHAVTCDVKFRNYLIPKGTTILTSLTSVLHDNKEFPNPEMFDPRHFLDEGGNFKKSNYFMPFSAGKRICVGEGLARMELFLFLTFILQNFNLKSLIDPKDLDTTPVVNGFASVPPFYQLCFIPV
PLK1 PBD inh = blocks phosphopeptide binding to human Plk1 polo box domain. P53350. Plk1 PBD phosphopeptide binding, fluorescence polarization. inhibition, %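 (tested at about 20 µM)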. 0.13% of 97,000 active. AID 693; in the data active means inhibition above about 34%, passing the limit was not always enough
CYP2C19 inhib = human CYP2C19 inhibition; CYP2C19 Supersomes, luciferin-H EGE luminescence, 30 min; P33261; inhibition, % at 5 µM; 21% of 96,000 active;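 active means CYP2C19 inhibition above a set limit at 5 µM in the primary screen, cut at about 50% in these data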;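 further: plate controls were negative control wells for no effect and 2.5 mM tranylcypromine positive control for full effect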
* marks the source's active call; other numbers are inactive results; . = no result given.

SMILES | PLK1 kinase inh | CYP2C9 inhib | CYP2C9 activ | CYP2C19 act | PLK1 PBD inh | CYP2C19 inhib
CN(c1ccccc1C(=O)Nc1cccc(Cl)c1Cl)S(C)(=O)=O | -10.9 | 28.3 | 0.7 | 0.4 | 9.7 | 64.8*
COc1ccc(CNC(=O)CN(C(=O)c2cc3sccc3n2C)C2CCCC2)cc1 | . | 15.4 | 0.8 | 0.9 | . | 6.1
O=C(O)CC1S/C(=N\N=C/c2ccccc2)N(c2ccc(O)cc2)C1=O (stereo not given) | -3.5 | 1.7 | 1 | 1.2 | 20.8 | -18.3
Cc1ccc(N(C(=O)c2ccc3c(c2)OCO3)C2C=CS(=O)(=O)C2)cc1 (stereo not given) | . | 22.0 | 0.8 | 0.6 | . | 44.3
O=C(Cn1c(=O)sc2ccccc21)Nc1ccccc1C(=O)O | -14.1 | 85.0* | 0.2 | 1.1 | -6.2 | -12.6
COCCn1c(CCC(=O)O)nc2c1c(=O)[nH]c(=O)n2CC(C)C | -1.7 | -59.9 | 1.6 | 1.1 | -6.7 | -5.3
N#Cc1nc(-c2cccs2)oc1N1CCN(c2ccccc2)CC1 | -9.5 | 38.9 | 0.6 | 0.6 | 9.4 | 41.4
Cn1cc(C(c2ccccn2)c2cn(C)c3ccccc23)c2ccccc21 | -15.6 | 95.7* | 0 | 0.6 | -9.7 | 43.7
CC(=O)c1cccc(S(=O)(=O)N2CCCC(c3nc(-c4ccc(C)o4)no3)C2)c1 (stereo not given) | -4.8 | 30.4 | 0.7 | 0.6 | -26.4 | 37.6
CCn1c(SCC(=O)Nc2nc(-c3ccc(C)cc3)cs2)nnc1-c1ccccc1 | 2.1 | 85.0* | 0.2 | 0.6 | 3.8 | 41.8
O=C(NCc1cccnc1)C1CCCN(S(=O)(=O)c2ccc(Cl)cc2)C1 (stereo not given) | -5.5 | 77.4* | 0.2 | 0.1 | -33.8 | 85.3*
CCC(=O)Nc1ccc2nc(C)n(CC(=O)Nc3ccccc3)c(=O)c2c1 | 11.1 | 58.0* | 0.4 | 0.7 | -15.1 | 28.1
CCc1nn(C(C)C(=O)Nc2cccc(C)c2C)c(=O)c2cc3occc3n12 (stereo not given) | . | 66.4* | 0.3 | 0.3 | . | 70.6*
Cc1ccc(Cn2c(Cc3ccccc3)nc3ccccc32)cc1 | -11.3 | 43.8 | 0.6 | 0.6 | 26.0 | 41.2
CCNc1cc2oc(=O)c(CN3CCOCC3)c(C)c2cc1C | -7.9 | -226.6 | 3.3* | 0.8 | -0.6 | 21.7
Cc1cccc(C(=O)NC(=S)Nc2ccc(Cc3ccncc3)cc2)c1 | -10.1 | 92.0* | 0.1 | 0.1 | 6.4 | 88.9*
CN(C(=O)CSC1=NCCS1)c1ccccc1 | -14.0 | -3.1 | 1 | 0.8 | 15.0 | 25.0
CC(C)c1ccc(C2CC(=O)N3CN(C)CSC3=C2C#N)cc1 (stereo not given) | -2.4 | 21.9 | 0.8 | 1 | 0.7 | 0.5
CCOC(=O)N1CCN(Cc2nc3c(c(=O)[nH]c(=O)n3C)n2Cc2cc(C)ccc2C)CC1 | -8.8 | 71.6* | 0.3 | 0.7 | 21.0 | 28.5
CCCCSc1nc(C)c(CC(=O)OC)c(=O)[nH]1 | . | -7.2 | 1.1 | 0.9 | . | 8.1
COc1cc(NC(=O)c2ccc(Br)o2)c(C(=O)O)cc1OC | -4.2 | -5.6 | 1.1 | 1.1 | -11.8 | -14.6
O=C(Oc1ccc2cccc(OC(=O)N3CCOCC3)c2c1)N1CCOCC1 | -14.5 | 12.9 | 0.9 | 1 | -15.5 | 1.4
Nc1ncc(Br)cc1S(=O)(=O)NCCC(=O)N1CCN(c2ncccn2)CC1 | -11.8 | 40.8 | 0.6 | 0.4 | -15.1 | 59.6*
CNC(=O)CSc1nnc(-c2ccco2)n1-c1ccccc1OC | -11.1 | 9.7 | 0.9 | 0.9 | -35.9 | 11.7
CC(CCc1ccccc1)NC(=O)C1CCN(S(=O)(=O)c2cnc[nH]2)CC1 (stereo not given) | -6.3 | 93.1* | 0.1 | 0.3 | 15.8 | 74.7*
Clc1cccc(CSc2nnc(-c3ccccn3)n2Cc2ccco2)c1 | -1.4 | 84.6* | 0.2 | 0.5 | 5.5 | 50.1*
Cc1cc(C)c2c(=O)[nH]c(SCC(=O)N3CCCCC3)nc2n1 | 6.7 | 20.9 | 0.8 | 1 | 9.8 | 4.2
O=[N+]([O-])c1cc(C(F)(F)F)ccc1N1CCN(S(=O)(=O)c2ccc3ccccc3c2)CC1 | -5.5 | -14.2 | 1.1 | 0.4 | -12.1 | 57.5*
CCOC(=O)c1c(C)[nH]c(C(=O)CN2C(=O)NC(C)(c3ccc(C)cc3)C2=O)c1C (stereo not given) | . | 74.8* | 0.3 | 0.2 | . | 82.9*
Cc1cn(S(=O)(=O)c2ccc(Br)c3ccccc23)cn1 | -14.3 | -2.3 | 1 | 0.7 | 4.6 | 27.4

From PubChem BioAssay
